Assay results published in PubChem BioAssay (NCI).
About 83,000 compounds went through this panel and 20% of them were active in at least one assay; those are over-represented in the sample as a whole.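 Treatment: one concentration, 48 hours, 96-well format. Scoring: percent growth, with anything below 10 considered active.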 Unmarked numbers belong to inactive results. Calls of active or inactive are those of the source.

Tests used:
Test in all cases: NCI-60 one-dose screen, 48 h (100 = growth as untreated, 0 = no growth, -100 = all killed)
Details in all cases: 10 µM
NCI-H23 lung = tested on: NCI-H23 lung
NCI-H226 lung = tested on: NCI-H226 lung
NCI-H322M lung = tested on: NCI-H322M lung
HOP-62 NSCLC = tested on: HOP-62 NSCLC
NCI-H460 lung = tested on: NCI-H460 lung
NCI-H522 lung = tested on: NCI-H522 lung
A549/ATCC NSCLC = tested on: A549/ATCC NSCLC
786-0 renal = tested on: 786-0 renal
COLO 205 colon = tested on: COLO 205 colon
DU-145 prostate = tested on: DU-145 prostate
K-562 leukemia = tested on: K-562 leukemia
MDA-MB-231 breast = tested on: MDA-MB-231 breast
RXF 393 renal = tested on: RXF 393 renal
SF-268 CNS = tested on: SF-268 CNS
SF-295 CNS = tested on: SF-295 CNS
SF-539 CNS = tested on: SF-539 CNS
UACC-257 melanoma = tested on: UACC-257 melanoma
M14 melanoma = tested on: M14 melanoma
HCT-15 colon = tested on: HCT-15 colon

Compound | growth (NCI-H23 lung) | growth (NCI-H226 lung) | growth (NCI-H322M lung) | growth (HOP-62 NSCLC) | growth (NCI-H460 lung) | growth (NCI-H522 lung) | growth (A549/ATCC NSCLC) | growth (786-0 renal) | growth (COLO 205 colon) | growth (DU-145 prostate) | growth (K-562 leukemia) | growth (MDA-MB-231 breast) | growth (RXF 393 renal) | growth (SF-268 CNS) | growth (SF-295 CNS) | growth (SF-539 CNS) | growth (UACC-257 melanoma) | growth (M14 melanoma) | growth (HCT-15 colon)
COc1ccc(-c2nc3sc(-c4ccccc4)c(-c4ccccc4)n3c2/C=C/C(=O)c2ccccn2)cc1 | 97.4% | 84% | 112% | 134% | 87% | 6.21% (active) | 87.7% | 98.7% | 76.4% | 96.7% | 66% | 75.9% | 84% | 88% | 99.5% | 83.7% | 87.2% | 89% | 60.6%
Clc1ccccc1N=Cc1ccc2c(c1)OCO2 | 108% | 105% | 110% | 110% | 116% | 80.3% | 98.2% | 104% | 109% | 112% | 87.1% | 94.4% | 106% | 107% | 102% | 112% | 104% | 103% | 100%
CCN(CC)CCOc1nc2ccccc2c2c1-c1ccc(OC)cc1C2=O | -29% (active) | 14% | -29.3% (active) | -4.04% (active) | -34.4% (active) | -56.4% (active) | -28.5% (active) | 0.417% (active) | -57.1% (active) | -8.05% (active) | -17.8% (active) | 10.7% | 3.35% (active) | -6.65% (active) | -7.99% (active) | 29.2% | -18.8% (active) | -53.3% (active) | 2.9% (active)
NC1(C(=O)O)CSSC1 | 49.8% | 60.5% | 109% | 35.9% | 13.3% | 121% | 22.1% | 107% | 102% | 78.8% | 43.3% | 124% | 74% | 101% | 33.6% | 97% | 48.5% | 9.39% (active) | 66.3%
c1ccc2c(c1)oc1c3cccnc3ccc21 | 86.8% | 87.4% | 66% | 86.7% | 81.6% | 89.8% | 94.1% | 94.4% | 104% | 102% | 95.8% | 87.7% | 94.4% | 98.3% | 105% | 88.1% | 101% | 100% | 95.1%
c1ccc(C(NC2CC3CCC2C3)c2ccccc2)cc1 (centres undefined) | 105% | 85.8% | 101% | 97.2% | 105% | 85.5% | 95.7% | 97% | 103% | 108% | 92.8% | 96.1% | 102% | 105% | 94.7% | 111% | 102% | 93.1% | 97.6%
CCCCCCCCCCCCCC[n+]1ccc(C(N)=O)cc1 | 16.7% | -7.94% (active) | 58.8% | 10.5% | 0.582% (active) | -21.7% (active) | 33.6% | -12.1% (active) | -100% (active) | 22.8% | 9.07% (active) | -35.3% (active) | -52.4% (active) | -12.5% (active) | -27.8% (active) | -3.7% (active) | 9.72% (active) | -45.1% (active) | 62.6%
Clc1cccc(-c2nc(-c3cccs3)no2)c1 | 92.8% | 100% | 114% | 97.8% | 110% | 92% | 94.1% | 99.6% | 114% | 120% | 102% | 81.4% | 113% | 106% | 92.2% | 92.6% | 110% | 105% | 47.4%
COC(=O)c1c(-c2ccccc2)csc1NC(=O)c1c(-c2ccccc2)noc1C | 61.4% | 49.6% | 56.6% | 52.1% | -15.3% (active) | 36.1% | -18.6% (active) | 24.1% | 60.6% | 39.7% | 18.5% | 59.2% | 38.8% | 36.5% | 43.8% | 33.2% | 45.5% | 52.3% | 14.5%
O=C(CC(NC(=O)OCc1ccccc1)C(=O)OCc1ccccc1)OCc1ccccc1 (centres undefined) | 106% | 106% | 99% | 94% | 101% | 89.2% | 99.3% | 106% | 99.1% | 111% | 112% | 123% | 125% | 103% | 110% | 111% | 94.2% | 90.5% | 106%
O=C(/C(=C/c1ccccc1)CN1CCCCC1)c1ccccc1 | -51.5% (active) | -31% (active) | 47.1% | -26.5% (active) | -23.9% (active) | -84% (active) | -14.2% (active) | -91.5% (active) | -79.1% (active) | 8.22% (active) | 2.9% (active) | -24.8% (active) | -77.6% (active) | -9.79% (active) | 38.6% | -43.4% (active) | -0.832% (active) | -48.4% (active) | -40.6% (active)
CN1c2ccccc2[C@]2(Cc3ccccc3)Cc3ccccc3N[C@H]12 | 91.4% | 98.2% | 111% | 120% | 111% | 71.7% | 109% | 106% | 118% | 115% | 92.1% | 97.5% | 112% | 112% | 104% | 105% | 111% | 104% | 96.3%
CC(=O)c1cc(Br)ccc1O | 105% | 101% | 127% | 118% | 105% | 87.4% | 107% | 104% | 121% | 114% | 103% | 108% | 109% | 112% | 95.3% | 97.1% | 113% | 104% | 101%
COc1cc(C)ccc1C(=O)c1ccc(C)cc1OC | 48.6% | 62.9% | 44.5% | 27.7% | 5.93% (active) | -6.71% (active) | 26.9% | 48.7% | -24.9% (active) | 0.538% (active) | 10% | 41.2% | -10.5% (active) | 43.5% | -39.1% (active) | 3.62% (active) | 60.3% | 12.4% | 36.3%
CC(=O)/C(=C/c1ccccc1)C(=O)CC(C)C | 100% | 106% | 116% | 115% | 99.8% | 95.2% | 97% | 95.9% | 100% | 92.8% | 41.5% | 119% | 103% | 95.3% | 102% | 109% | 89.6% | 82.9% | 76.1%
O=C(Nc1ccncc1)C(=O)c1cn(S(=O)(=O)c2cccc(Cl)c2)c2ccccc12 | 54.2% | 77.9% | 102% | 79.3% | 82.2% | 32.1% | 75.5% | 72.8% | 117% | 83.9% | 19.8% | 87.4% | 89.2% | 80.9% | 55.8% | 67.3% | 78.1% | 47% | 49.2%
